# In the library only some 3.3% were active in any assay of this set; here they are far more common.
# Arbovirus anti: arbovirus infection inhibition; inhibition, % at 10 µM; actives 0.37% (n = 200,000); arbovirus infection cell-based antiviral screen; AID 1251; in the data active = inhibition above about 30%
# WT yeast gro inh: growth inhibition of WT yeast, mitochondrial fusion screen. mitochondrial fusion phenotypic screen, WT strain. inhibition, % at 10 µM. actives 2.1% (n = 190,000); in the data active = inhibition above about 58%; tested in S. cerevisiae
# PERK inh: blocks human PERK kinase; Q9NZJ5; inhibition, % at 5.6 µM; actives 0.17% (n = 220,000); CHO PERK-DD fusion, SEAP luminescence translation reporter;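 active = inhibition above the mean inhibition of all tested compounds plus 3 SD, set separately per screening campaign, cut at about 2.9% in these data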;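 note: PERK kinase domain activated by AP20187 dimerizer at 100 nM; 0% = DMSO with dimerizer and 100% = rapamycin at 8.4 µM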
# Target sequence (Q9NZJ5 whole entry, looked up, the tested form may be a part): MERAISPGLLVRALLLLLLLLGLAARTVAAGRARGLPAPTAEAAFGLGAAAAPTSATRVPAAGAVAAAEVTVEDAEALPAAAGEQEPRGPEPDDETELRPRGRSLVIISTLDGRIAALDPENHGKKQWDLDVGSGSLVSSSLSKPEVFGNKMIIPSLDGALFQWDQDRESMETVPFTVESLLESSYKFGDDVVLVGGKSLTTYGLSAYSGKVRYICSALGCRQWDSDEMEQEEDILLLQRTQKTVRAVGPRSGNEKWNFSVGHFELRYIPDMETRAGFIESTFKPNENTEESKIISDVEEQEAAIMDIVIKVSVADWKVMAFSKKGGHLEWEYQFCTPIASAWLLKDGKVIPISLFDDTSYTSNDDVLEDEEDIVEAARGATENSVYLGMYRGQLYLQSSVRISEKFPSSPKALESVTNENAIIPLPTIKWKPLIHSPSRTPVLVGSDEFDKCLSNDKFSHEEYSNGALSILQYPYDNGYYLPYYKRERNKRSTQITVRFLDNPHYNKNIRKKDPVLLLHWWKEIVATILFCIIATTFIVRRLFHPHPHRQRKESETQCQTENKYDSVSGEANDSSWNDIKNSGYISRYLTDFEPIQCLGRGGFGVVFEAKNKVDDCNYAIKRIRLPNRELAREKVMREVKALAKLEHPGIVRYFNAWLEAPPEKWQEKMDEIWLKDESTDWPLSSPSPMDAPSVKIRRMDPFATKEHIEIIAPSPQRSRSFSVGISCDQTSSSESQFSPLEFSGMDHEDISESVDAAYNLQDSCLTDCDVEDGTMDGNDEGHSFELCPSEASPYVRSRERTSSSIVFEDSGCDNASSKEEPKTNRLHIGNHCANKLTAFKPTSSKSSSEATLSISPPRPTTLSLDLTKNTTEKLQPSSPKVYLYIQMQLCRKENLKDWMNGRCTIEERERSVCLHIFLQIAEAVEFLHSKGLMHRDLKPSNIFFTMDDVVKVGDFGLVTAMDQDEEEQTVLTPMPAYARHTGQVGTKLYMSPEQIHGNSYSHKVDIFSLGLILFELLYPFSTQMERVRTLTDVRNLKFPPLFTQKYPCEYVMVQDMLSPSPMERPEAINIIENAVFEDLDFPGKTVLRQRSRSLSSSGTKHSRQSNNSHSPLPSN
# ROMK mod: human ROMK K+ channel modulation, primary screen; P48048; Tet-inducible ROMK, thallium flux fluorescence; actives lie on both sides; B-score at 10 µM; actives 2% (n = 130,000); AID 1918;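 active = signal ratio slope over the read window, or its plate-corrected B-score, at least 3 SD from the plate mean, either direction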;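 note: B-score of the F/F0 ratio slope over 7 to 12 s after thallium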
# The depositor's hits bear a star; . = no result shown.
SMILES,Arbovirus anti,WT yeast gro inh,PERK inh,ROMK mod
O=[N+]([O-])c1c(C(Cl)Cl)nn(-c2ccc(Cl)cc2)c1N1CCCCC1,-3,75*,0,1.8
CCCn1c2c(c(O)c(C(=O)Nc3nc(C)cs3)c1=O)CCCC2,12,-14,2,.
N#Cc1c(-c2ccccc2)nc(SCC(=O)N(c2ccccc2)c2ccccc2)[nH]c1=O,33*,-10,0,.
O=C(NCc1ccc2c(c1)OCO2)c1cccc(C(=O)NCc2ccc3c(c2)OCO3)c1,-7,-1,1,-0.016
CSC1=NC(C)(C)C=C(/C=C/c2ccc(Cl)cc2Cl)N1,-33,68*,0,0.044
O=C(Nc1cccc(F)c1)c1cc(S(=O)(=O)NCCC2=CCCCC2)ccc1F,15,60*,1,.
O=C(O)CCc1ccc(-c2ccc(F)cc2)n1Cc1ccco1,1,63*,0,.
O=C(CN1CCN(S(=O)(=O)c2ccccc2)CC1)NC(=O)NCc1ccco1,.,.,1,.
CCN(CCNCC(O)COCc1ccc(Cl)cc1)c1cccc(C)c1 (centres undefined),-33,62*,0,.
COc1ccc(N2CC(C(=O)Nc3cc(C)ccn3)CC2=O)cc1 (centres undefined),.,.,1,-0.17
Cc1ccc(NC(=O)c2noc3c2CCc2ccccc2-3)cc1,10,-4,-1,0.8
O=C(CN1/C(=C(/O)c2ccccc2)C(=O)c2ccccc2S1(=O)=O)c1ccccc1,-15,64*,0,-1
COc1cccc(NC=C2C(=O)OC3(CCCCC3)OC2=O)c1,-15,45,0,-0.66
C=C(C)C1Cc2c(C)nn(-c3ccccc3)c2C1 (centres undefined),-6,21,0,0.29
COC(=O)CNC(c1ccccc1)c1cc(C)ccc1NC(=O)c1cccc(Cl)c1 (centres undefined),-3,71*,-1,-0.17
Cc1cccc(C(=O)CC(=O)c2cc(Cl)ccc2O)c1,-43,61*,1,0.37
c1ccc(-c2nnc3sc(CN4CCc5ccccc54)cn23)cc1,-38,70,-1,-0.78
CC(=O)N1CCc2ccc(S(=O)(=O)N3CCc4ccccc43)cc21,1,7,1,-0.86
C=CCc1cccc(/C=N/NC(=O)CNc2ccccc2OC)c1O,-30,-4,0,1.2
COC(=O)c1nn(-c2ccccc2)c(=O)cc1O,22,-7,1,1.4
CCN(CC)CCCNc1nc(-n2nc(C)cc2C)nc2sc3c(c12)CC(C)(C)OC3,.,.,-1,.
CCCCOC(=O)Nc1cccc(C(=O)OCC)c1,0,73*,-1,.
O=C(Cn1nnc(-c2cccs2)n1)NCc1ccco1,-4,3,2.9*,0.52
Cc1cccc(-n2cc(CN3CCN(Cc4nccn4C)CC3)c(-c3cccc(F)c3)n2)c1,-6,86*,1,-0.12
Cc1ccc(C(C#N)c2ccc3c(C(F)(F)F)cc(C(F)(F)F)nc3n2)cc1 (centres undefined),-6,69*,1,.
SMILES,Arbovirus anti,WT yeast gro inh,PERK inh,ROMK mod
O=C(c1ccco1)N1CCN(c2c(-c3ccccc3)c3cc(Cl)ccc3[nH]c2=O)CC1,-32,86*,-1,0.31
CCOC(=O)Cc1csc(NS(=O)(=O)c2ccc(OC)cc2)n1,7,-5,1,0.71
Cc1ccc(/C=C/C(=O)c2ccccc2O)cc1,.,.,1,0.018
COC(=O)CN1C(c2ccc(Cl)cc2)=Nc2ccc(Cl)cc2C1c1ccccc1 (centres undefined),-13,82*,0,.
CCn1c(SCc2nc(-c3ccccc3)no2)nc2ccccc21,-5,34,0,.
C=C(C)C1Cc2c(C)nn(-c3cccc4ccccc34)c2C1 (centres undefined),-37,86*,1,-0.081
CN(Cc1ccccc1)S(=O)(=O)c1cccc2cccnc12,4,-1,-1,0.13
CCn1cc(C(=O)O)c(=O)c2cnc(N3CCN(C(=S)NC(=O)c4ccccc4Cl)CC3)nc21,.,.,1,.
CCc1c(C)c2nncn2[nH]c1=O,4,.,2,-0.64
CCn1c(SCC(N)=O)nc2sc3c(c2c1=O)CCN(C)C3,.,.,0,.
O=C1CCc2ccc(OCCCCN3CCN(c4cccc(Cl)c4Cl)CC3)cc2N1,0,84*,1,.
O=C(O)CCCC(=O)Nc1ccccc1C(=O)O,-1,30,2,.
CC1(C)Cc2ccccc2C(/C(=N\Nc2cccc(Cl)c2)C(N)=O)=N1,-35,60*,0,-1.6
N=c1c2c(ncn1Cc1ccco1)Oc1cc(O)ccc1C2c1ccccc1 (centres undefined),.,.,0,.
CCOC(=O)CC1C(=O)NCCN1C(=O)c1sc2ccccc2c1Cl (centres undefined),4,-4,0,0.68
O=C(C1=C(O)/C(=C/c2ccc(O)cc2)CCC1)C(F)(F)F,0,67*,0,0.6
COC(=O)c1sccc1NC(=S)N1CCN(c2cc(C)ccc2C)CC1,20,77*,1,0.001
COc1ccc(-c2c3c(cc(C)[n+]2[O-])oc2ccc(OC)cc23)cc1,40*,-8,0,-0.55
Cc1ccc(S(=O)(=O)c2nc(N3CCOCC3)sc2Cl)cc1,18,19,-1,-0.55
Cc1cc(Cl)c(S(=O)(=O)N2CCN(c3ccccc3)CC2)cc1OCC(N)=O,-8,-6,0,-0.024
Cc1ccc(C2CC(=O)NC(SCC(N)=O)=C2C#N)s1 (centres undefined),2,-2,1,-0.8
CCN(C(=O)Cn1c(=O)n(-c2cc(OC)c(OC)c(OC)c2)c(=O)c2ccccc21)c1cccc(C)c1,1,-2,2,0.00023
COc1ccc(C(=O)N/N=C/c2sc3ccccc3c2O)cc1,-31,-8,1,-4.5*
CCOC(=O)C1CCCN(Cc2ccc(OCC)cc2)C1 (centres undefined),1,1,-1,.
O=c1cc(C(Cl)(Cl)Cl)oc2c1ccc1ccccc12,-36,78*,0,-1.1
SMILES,Arbovirus anti,WT yeast gro inh,PERK inh,ROMK mod
COC(=O)C1=C(O)/C(=C\c2ccc(CNC(=O)C(=O)Nc3ccc(C)cc3)o2)N=C1C,-15,76*,0,.
COc1ccc(NC(=O)c2ccco2)cc1N,-4,-12,1,.
O=C(CCCn1c(=S)[nH]c2ccc(Br)cc2c1=O)NCC1CCCO1 (centres undefined),-1,-2,-2,.
CNC(=S)NCCC(c1ccccc1)c1ccccc1,4,67*,0,-0.39
O=C1NC(=S)N(c2cccc(Cl)c2)C12CCCCC2,2,13,0,0.0085
CN1CCOCCOCCN(C)C(=O)N2CCOCCOCCN(CCOCC2)C1=O,10,-11,3.6*,0.39
O=C(Nc1nc(-c2cc(Cl)sc2Cl)cs1)c1ccccc1,-22,68*,-1,0.85
COc1ccc(-c2cn3c4c(sc3n2)CCCC4)cc1,-10,20,-2,0.77
Cc1ccc2c(c1)Sc1c(ccc3ccccc13)N2,.,.,1,.
CCOC(=O)CSc1nc2c(sc(=S)n2Cc2ccco2)c(=O)n1-c1ccccc1,20,8,-1,-0.42
CC1CCN(C(=O)C2CCN(C(=O)c3cc4sccc4n3Cc3ccc(F)cc3)CC2)CC1,-2,52,-1,-2.9
O=C(NNc1ccc(C2CCCCC2)cc1)C(O)(c1ccccc1)c1cccs1 (centres undefined),-32,89*,1,.
CCOC(=O)Cc1c(Sc2ccccc2)c2cc(C)ccc2n1C,26,68*,0,.
CN(C)c1ccc(N=Nc2ccccc2C(=O)OCC(=O)NCC2CCCCC2)cc1,-18,64*,-2,-0.73
Cc1ccc(NC(=S)NCCc2ccccc2)c(C)c1,9,70*,0,.
Cc1cc(C)c(C(=O)COC(=O)c2cc([N+](=O)[O-])ccc2NCCO)cc1C,15,1,-1,.

# Screening results from PubChem.
